Assay [1] is described as follows: compounds binding Alexa647 anti-His antibody – biochemical, small-molecule microarray, 635 nm fluorescence, artefact control for SMM control protein annotation, primary screen (AID 1128).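 Note: score merges feature fluorescence with signal-to-noise for each printed compound spot.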 Conditions: higher = more signal.
Assay [2] deals with Human papillomavirus type 1a E7 protein (residues 1-88). In words: HPV1a E7 small-molecule binders, primary screen, biochemical, small-molecule microarray, residues 1-88, 635 nm (AID 1129). Conditions: small-molecule microarray binding, fluorescence 635 nm; higher = more signal.
For assay [3], the target named is Focal adhesion kinase 1 (Homo sapiens) (UniProt Q05397). In words: PTK2 protein binding on printed compound slides – biochemical, small-molecule microarray, 635/667 nm fluorescence, BSA, DTT, primary screen (AID 1130).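 Note: composite of spot emission at 667 nm and signal to noise over triplicate slides.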 The note with it: 635 nm fluorescence, higher = more signal.
Focal adhesion kinase 1 (Homo sapiens), sequence (Q05397 whole entry, looked up): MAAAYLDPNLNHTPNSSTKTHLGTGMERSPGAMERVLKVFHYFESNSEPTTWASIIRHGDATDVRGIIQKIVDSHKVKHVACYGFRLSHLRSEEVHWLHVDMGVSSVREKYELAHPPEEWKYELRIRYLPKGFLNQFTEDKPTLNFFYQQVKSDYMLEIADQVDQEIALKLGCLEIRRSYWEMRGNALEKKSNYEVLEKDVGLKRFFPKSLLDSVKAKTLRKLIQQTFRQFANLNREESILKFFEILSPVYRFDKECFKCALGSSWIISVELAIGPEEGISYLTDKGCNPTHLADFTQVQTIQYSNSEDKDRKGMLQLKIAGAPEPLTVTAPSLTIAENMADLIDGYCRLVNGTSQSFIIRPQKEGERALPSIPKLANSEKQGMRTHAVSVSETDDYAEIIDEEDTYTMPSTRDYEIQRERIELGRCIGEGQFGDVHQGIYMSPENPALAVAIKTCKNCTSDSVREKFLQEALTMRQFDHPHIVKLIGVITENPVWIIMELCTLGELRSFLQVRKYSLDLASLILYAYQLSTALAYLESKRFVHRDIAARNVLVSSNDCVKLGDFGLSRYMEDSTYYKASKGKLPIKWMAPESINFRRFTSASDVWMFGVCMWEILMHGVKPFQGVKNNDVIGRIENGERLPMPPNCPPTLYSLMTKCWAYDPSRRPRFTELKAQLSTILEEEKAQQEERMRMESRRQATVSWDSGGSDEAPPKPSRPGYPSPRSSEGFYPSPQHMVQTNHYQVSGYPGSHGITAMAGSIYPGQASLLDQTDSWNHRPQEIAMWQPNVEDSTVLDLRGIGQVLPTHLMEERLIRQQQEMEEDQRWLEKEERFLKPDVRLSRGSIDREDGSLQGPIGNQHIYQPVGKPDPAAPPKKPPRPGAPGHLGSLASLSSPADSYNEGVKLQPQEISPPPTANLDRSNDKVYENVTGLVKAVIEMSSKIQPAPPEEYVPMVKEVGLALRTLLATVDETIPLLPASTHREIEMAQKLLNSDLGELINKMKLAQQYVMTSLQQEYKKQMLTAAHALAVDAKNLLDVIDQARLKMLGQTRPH
Assay [4] deals with Fibrinogen (Alexa647-labelled). Description: Alexa647-fibrinogen binding to printed small molecules – biochemical, small-molecule microarray, 635/667 nm fluorescence, artefact control for SMM control-protein annotation, profiling panel (AID 1131).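 Note: z-score merges 667 nm fluorescence with per-spot signal-to-noise over triplicate slides.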 Conditions: fibrinogen-A647 binding fluorescence, higher = more signal.
The target of assay [5] is Follistatin (Homo sapiens) (UniProt P19883). Description: FST protein binding to printed compounds – biochemical, small-molecule microarray, 635/667 nm fluorescence, primary screen (AID 1132). The note with it: 635 nm fluorescence, higher = more signal.
Follistatin (Homo sapiens), sequence (P19883 whole entry, looked up): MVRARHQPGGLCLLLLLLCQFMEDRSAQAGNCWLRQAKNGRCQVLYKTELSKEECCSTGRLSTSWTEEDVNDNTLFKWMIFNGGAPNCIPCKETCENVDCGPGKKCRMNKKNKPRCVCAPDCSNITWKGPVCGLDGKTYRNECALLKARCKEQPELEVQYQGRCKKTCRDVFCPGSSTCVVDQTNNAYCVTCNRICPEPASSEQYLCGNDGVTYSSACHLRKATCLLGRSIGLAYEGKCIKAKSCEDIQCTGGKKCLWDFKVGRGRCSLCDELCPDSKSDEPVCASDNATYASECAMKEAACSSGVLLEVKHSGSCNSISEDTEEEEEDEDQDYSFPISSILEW
The target in assay [6] is Fibroblast growth factor 2 (Homo sapiens) (UniProt P09038). Description: basic fibroblast growth factor binding to printed compounds – biochemical, small-molecule microarray, 635/667 nm fluorescence, primary screen (AID 1133). The note with it: FGF2, fluorescence 635/667, higher = more signal.
Fibroblast growth factor 2 (Homo sapiens), sequence (P09038 whole entry, looked up): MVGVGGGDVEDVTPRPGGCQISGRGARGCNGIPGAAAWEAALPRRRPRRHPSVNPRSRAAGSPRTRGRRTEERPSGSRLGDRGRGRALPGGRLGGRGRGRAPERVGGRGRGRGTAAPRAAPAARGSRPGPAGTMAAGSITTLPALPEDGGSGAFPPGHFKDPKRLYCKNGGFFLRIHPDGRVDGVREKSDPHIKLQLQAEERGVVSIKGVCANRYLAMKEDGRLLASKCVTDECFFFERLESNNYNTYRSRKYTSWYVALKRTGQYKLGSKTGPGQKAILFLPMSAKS
Assay [7] is described as follows: JC-1 mitochondrial potential readout, lung cancer cells – cell-based, A549, JC-1 fluorescence, basal, 24 h, 100 nL, profiling panel (AID 1138).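 Note: A549 lung adenocarcinoma cells under basal conditions with no added stimulus; test concentration not given here.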 Conditions: higher = more signal.
For the next assay, the system named is Lefty1. In words: Lefty1 protein binding to printed compounds – biochemical, small-molecule microarray, 635/667 nm fluorescence, primary screen (AID 1139). Conditions: fluorescence 635/667, higher = more signal.
Assay [8] relates to wheat germ agglutinin (Triticum aestivum), Alexa647-labelled. In words: Alexa647-WGA lectin binding to printed small molecules – biochemical, small-molecule microarray, 635/667 nm fluorescence, artefact control for SMM control-protein annotation, profiling panel (AID 1140).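 Note: score merges 667 nm feature emission with signal to noise over triplicate slides.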 Conditions: WGA-A647 binding, 635 nm fluorescence, higher = more signal.
Assay [9] has as its target Luciferin 4-monooxygenase (Photinus pyralis) (UniProt P08659). Description: inhibition of purified Photinus pyralis luciferase – biochemical, luminescence, purified enzyme, 2006 set, primary screen (AID 1141).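 Note: cell-free assay with purified firefly luciferase at 100 ng per well in PBS; test concentration not given here.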 The note with it: purified firefly luciferase, SteadyGlo luminescence, 30 min; higher = more signal, called active from +8 up or from −8 down.
The subject of assay [10] is Wnt5a (protein binding on small-molecule microarray). In words: small molecules binding Wnt5a protein – biophysical, small-molecule microarray, 635/667 nm fluorescence, primary screen (AID 1142).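 Note: fluorescence read at 667 nm with signal to noise per printed feature.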 The note with it: 635 nm fluorescence, higher = more signal.
The nature of assay [11]: ATP-based viability of Huh7 replicon cells – cell-based, CellTiter-Glo luminescence, basal, 48 h, cytotoxicity control for HCV replication inhibitor project, primary screen (AID 1143).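 Note: Huh7 hepatoma cells carrying a hepatitis C replication reporter with no stimulus; test concentration not given here.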 The note with it: higher = more signal, called active from +8 up or from −8 down. A general note: Replicon systems follow genome replication, usually without infectious particles.
The nature of assay [12]: Pseudomonas biofilm growth suppression – PAO1 strain, BacTiter-Glo luminescence, LB-PBS, primary screen (AID 1144). Conditions: P. aeruginosa PAO1 biofilm, 12 h, higher = more signal.
The nature of assay [13]: basal CRE-LacZ reporter activity in PC12 – cell-based, unstimulated, primary screen (AID 1145). The note with it: no forskolin, luminescence, 4.5 h, higher = more signal, called active from +8 up or from −8 down.
The nature of assay [14]: forskolin-driven CRE-LacZ activity in PC12 – cell-based, CRE-LacZ reporter, forskolin-stimulated, primary screen (AID 1146).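 Note: PC12 cells with 6xCRE LacZ reporter stimulated by forskolin 10 µM; beta-galactosidase reporter signal reflecting CREB driven transcription.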 Conditions: luminescence, 4.5 h, higher = more signal, called active from +8 up or from −8 down.
Assay [15] addresses Streptavidin (Streptomyces avidinii) (UniProt P22629). Description: compounds binding control protein streptavidin – biophysical, small-molecule microarray, 635/667 nm fluorescence, artefact control for SMM compound annotation, primary screen (AID 1147).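 Note: signal reflects streptavidin binding to arrayed compounds as a control protein.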 Conditions: higher = more signal.
Assay [16] can be described thus: probe aInhba binding on compound microarray – biochemical, small-molecule microarray, 635/667 nm fluorescence, primary screen (AID 1148).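 Note: score merges 667nm spot fluorescence with signal-to-noise for antibody binding to printed compounds.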 The note with it: higher = more signal.
Assay [17] has as its target Torsin-1A (Homo sapiens) (UniProt O14656). In words: TOR1A wild-type binding on microarray – cell lysate, small-molecule microarray, lysate, 635/667 nm, primary screen (AID 1149). Conditions: COS7 hTOR1A-WT lysate, 635 nm fluorescence, higher = more signal.
The target is the same in assay [18]. Description: torsin A mutant lysate binding on microarrays – cell lysate, small-molecule microarray, COS7 lysate, 635/667 nm fluorescence, primary screen (AID 1150).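 Note: score pools 667 nm emission and signal to noise measuring lysate protein binding.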 The note with it: COS7 hTOR1A mutant lysate, 635 nm fluorescence, higher = more signal.
The subject of assay [19] is Sonic hedgehog protein (Shh). In words: Sonic hedgehog microarray binding compounds – biochemical, small-molecule microarray, 635/667 nm fluorescence, primary screen (AID 1151).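 Note: Shh protein binding to compounds spotted on small-molecule microarray slides; score combines spot fluorescence intensity with signal-to-noise across triplicate slides.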 Conditions: 635 nm fluorescence, higher = more signal.

The source made the active and inactive calls. Unless noted, the rule behind the calls is not given here.

Torsin-1A (Homo sapiens), sequence (O14656 whole entry, looked up): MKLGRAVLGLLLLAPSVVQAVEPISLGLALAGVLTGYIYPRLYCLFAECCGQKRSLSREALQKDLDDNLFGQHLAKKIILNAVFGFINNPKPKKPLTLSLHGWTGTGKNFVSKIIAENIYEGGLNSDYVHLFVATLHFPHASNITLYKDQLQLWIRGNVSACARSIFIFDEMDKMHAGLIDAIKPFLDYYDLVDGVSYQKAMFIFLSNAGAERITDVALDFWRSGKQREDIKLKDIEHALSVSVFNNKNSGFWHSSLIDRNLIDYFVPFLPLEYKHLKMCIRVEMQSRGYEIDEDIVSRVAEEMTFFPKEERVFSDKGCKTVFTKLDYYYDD
Luciferin 4-monooxygenase (Photinus pyralis), sequence (P08659 whole entry, looked up): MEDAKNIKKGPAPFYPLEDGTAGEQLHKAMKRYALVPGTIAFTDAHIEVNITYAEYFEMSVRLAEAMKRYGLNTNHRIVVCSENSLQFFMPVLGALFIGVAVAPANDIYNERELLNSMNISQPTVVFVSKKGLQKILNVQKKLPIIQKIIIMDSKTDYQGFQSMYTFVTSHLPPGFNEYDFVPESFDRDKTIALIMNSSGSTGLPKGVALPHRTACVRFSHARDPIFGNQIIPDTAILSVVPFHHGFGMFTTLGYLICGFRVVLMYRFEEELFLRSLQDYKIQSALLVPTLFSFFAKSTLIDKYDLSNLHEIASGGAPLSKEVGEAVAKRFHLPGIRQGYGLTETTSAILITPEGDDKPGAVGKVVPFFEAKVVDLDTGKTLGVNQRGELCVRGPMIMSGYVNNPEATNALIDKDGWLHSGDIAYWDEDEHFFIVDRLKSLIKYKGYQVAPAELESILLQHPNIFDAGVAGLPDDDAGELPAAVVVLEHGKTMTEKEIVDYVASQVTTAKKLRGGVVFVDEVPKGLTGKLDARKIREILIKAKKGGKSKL
Streptavidin (Streptomyces avidinii), sequence (P22629 whole entry, looked up): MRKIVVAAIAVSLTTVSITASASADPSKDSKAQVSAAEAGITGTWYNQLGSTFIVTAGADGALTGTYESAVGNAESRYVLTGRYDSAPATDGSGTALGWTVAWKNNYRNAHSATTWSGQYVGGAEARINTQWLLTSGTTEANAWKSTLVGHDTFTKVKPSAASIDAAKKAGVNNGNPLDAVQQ

As to `CCN1C(=O)[C@H]2[C@H]3[C@H](O)[C@H](O)CC(=NNC(=O)OCc4ccc(OC)cc4)[C@@H]3CC[C@H]2C1=O`, the composite z-score in [1] is 0.0221; in assay [2], -0.562; in [3], 0.0875; in assay [4], -0.193; in [5], -0.735; in [6] it was 0.193. The composite z-score is -0.524 with Lefty1; 0.0083 in [8]; -0.0453 in assay [10]; -0.0023 in [15]; -0.0521 in assay [16]; -1.18 in the assay with Torsin-1A (Homo sapiens) [17]. Also, the composite z-score with Torsin-1A (Homo sapiens) [18] was -0.703; in assay [19], -1.17. For the same compound, the z-score was -0.0338 in assay [7]; -0.207 (inactive) in assay [9]; 0.821 (inactive) in assay [11]; -0.409 (inactive) in assay [12]; -0.291 (inactive) in assay [13]; -0.523 (inactive) in [14].
As to `COc1ccc(O[C@H]2C=C[C@@H](c3ccccc3)O[C@@H]2CON=C(C)CCN2CCc3nc(-c4ccccc4)c(-c4ccccc4)cc3C2)cc1`, the composite z-score in assay [1] was 1.38; in assay [2], -0.536; in assay [3] it was 0.119; in [4] it was 0.948; in [5], 0.477; in assay [6], 0.0194. In addition, the composite z-score was 0.269 in the assay with Lefty1; 0.0216 in [8]; -0.193 in [10]; 0.852 in assay [15]; -0.0719 in assay [16]; -0.449 with Torsin-1A (Homo sapiens) [17]. For the same compound, the composite z-score was -0.199 in the assay with Torsin-1A (Homo sapiens) [18] and 0.194 in assay [19]. Further, the z-score is 1.87 in assay [7]; 0.84 (inactive) in assay [9]; -0.203 (inactive) in [11]; -0.18 (inactive) in assay [12]; 1.62 (inactive) in assay [13]; 0.703 (inactive) in assay [14].
Consider `C[C@@H](c1ccccc1)N1C(=O)[C@H]2[C@H]3[C@H](O)[C@H](O)CC(=O)[C@H]3CC[C@H]2C1=O`, for which the composite z-score in assay [1] is 0.335; in assay [2] it was 0.654; in [3], 0.336; in assay [4], 0.747; in assay [5] it was 0.213; in assay [6] it was 0.284. The composite z-score with Lefty1 is 0.134; in [8] it was 0.0458; in assay [10], 0.0027; in assay [15] it was 0.182; in [16] it was -0.145; in the assay with Torsin-1A (Homo sapiens) [17], 0.0683. In addition, the values for the composite z-score (with Torsin-1A (Homo sapiens) [18]; in assay [19]) were 0.452 and 0.374, respectively. Also, the z-score is 0.911 in assay [7]; -1.36 (inactive) in assay [9]; -0.273 (inactive) in assay [11]; 0.257 (inactive) in assay [12]; -0.113 (inactive) in [13]; 0.209 (inactive) in [14].
On to `COC(=O)[C@H](C)NC(=O)CCC1CC(OC(=O)NCCc2ccc(F)cc2)CC2(CCCC(COC(=O)NCc3cccc(C(F)(F)F)c3)O2)O1` (stereo not given in full), for which the composite z-score was determined as 0.158 in [1]; 0.637 in [2]; 0.145 in [3]; 0.563 in assay [4]; 1.19 in assay [5]; 0.617 in [6]. The composite z-score with Lefty1 is 1.43; in assay [8], 0.0337; in assay [10], 0.116; in assay [15] it was 0.213; in assay [16], -0.242; with Torsin-1A (Homo sapiens) [17] it was 0.818. For the same compound, the composite z-score came out at 0.0548 in the assay with Torsin-1A (Homo sapiens) [18] and 1.09 in [19]. Moreover, the z-score in assay [7] was -0.0843; in assay [9], 0.0641 (inactive); in assay [11], -0.382 (inactive); in [12] it was 0.198 (inactive); in [13], 0.0178 (inactive); in assay [14], 0.144 (inactive).
Consider `C#CCCCON=C1C[C@@H](O)[C@@H](O)[C@@H]2[C@@H]3C(=O)N(CCC(=O)OCC)C(=O)[C@@H]3CC[C@H]12`, for which the composite z-score was 0.997 in assay [1]; 0.929 in [2]; -0.0834 in assay [3]; 0.375 in assay [4]; 1.06 in [5]; 0.613 in assay [6]. In addition, the composite z-score in the assay on Lefty1 was 0.861; in assay [8] it was 0.101; in [10] it was 0.104; in assay [15], 0.873; in assay [16] it was -0.0736; with Torsin-1A (Homo sapiens) [17], 0.0183. In addition, the composite z-score was determined as 0.36 with Torsin-1A (Homo sapiens) [18] and 1.65 in assay [19]. In addition, the z-score in assay [7] was 0.317; in [9] it was -0.891 (inactive); in [11], -1.42 (inactive); in assay [12], 1.11 (inactive); in assay [13], -0.295 (inactive); in [14] it was 0.783 (inactive).

These data come from PubChem BioAssay.
